What is called inhibition is the relative decrease from the control value, in per cent. Usually viability stands for a read-out of living cells in per cent, often relative to untreated cells.

Several values for one entry are separate records, joined by “and”; a condition that tells them apart may be missing. Equal entries are not always repeated. Activity calls are given as the source filed them.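 Rule for the calls, unless noted: active = mean z-score across replicates of 1.96 or higher in either the MELAS or the Rieske mutant cell line; inactive = the rest.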

The nature of test [1]: stimulators of insulin release from INS-1E, primary screen, cell-based, 5 mM glucose, NPC library (AID 1117329;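 active = compound raises insulin release from rat beta cells at 5 mM glucose, no numeric limit stated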). The conditions noted are these: rat INS-1E insulin secretion, at 10 µM, stronger effect = higher value.
Test [2] can be described thus: growth inhibition of GSK3B-pretreated HCT116 cells – cell-based, CellTiter-Glo, 0.2 to 20 µM (AID 1117336;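 active = compounds lowering colon cancer cell viability after pretreatment blocking the GSK3B kinase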). The conditions noted are these: HCT116 viability after GSK3B inhibitor, at 20 µM, stronger effect = higher value. (In general: ATP-based viability assays read luminescence as a measure of living cells.)
Test [3] in a line: inhibition of endothelial tube formation, primary screen, imaging, VEGF stimulated, CD31 staining, tube area, NPC library (AID 1117340;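 active = compound that reduces growth-factor-driven endothelial tube area in a mixed cell culture, no cutoff stated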). The conditions noted are these: VEGF-stimulated ADSC/ECFC co-culture, at 10 µM, stronger effect = higher value.
Test [4] can be described thus: GLP1 release stimulators, primary, NCI-H716, NPC library (AID 1117341;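 active = compound raises GLP1 secretion from the human gut endocrine cells, with no numeric limit stated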). The conditions noted are these: NCI-H716 cells, at 10 µM, stronger effect = higher value.
Test [5] in a line: HCT116 colon cancer cell growth inhibition, primary screen, CellTiter-Glo luminescence, NPC library (AID 1117342;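 active = compounds that lower survival of HCT116 colon cancer cells in the luminescence readout, no numeric limit stated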). The conditions noted are these: at 20 µM (top of the series).
The nature of test [6]: reduced SW480 viability measured with CellTiter-Glo, NPC library, primary (AID 1117343;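 active = compounds that lower viability of the colon cancer cells in the luminescence readout, with no numeric limit stated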). The following applies: CellTiter-Glo luminescence; at 20 µM (top of the series) unless noted.
A short description of test [7]: NPC library primary testing for decreased DLD-1 cell viability via CellTiter-Glo (AID 1117346;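 active = compounds that lower survival of DLD-1 colon cancer cells in the luminescence readout, no cutoff given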). The conditions noted are these: DLD-1 viability, CellTiter-Glo luminescence; at 20 µM (top of the series).
The nature of test [8]: viability loss with induced miR-34 in A549 – imaging, A549 dox-inducible miR-34, nuclei and caspase counts, primary screen (AID 1347080;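 active = compounds whose cell count with miR-34 switched on is under 0.7 times the count with it off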). The following applies: A549 miR-34 inducible, Hoechst nuclei count, 48 h.
Test [9] in a line: MELAS cybrid and Rieske KO viability enhancers – cell-based, MELAS cybrids, Rieske KO mouse fibroblasts, CellTiter-Glo, primary screen (AID 1508586).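 Note: z relative to plate mean and SD of compound and empty wells.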 The following applies: low glucose.
Test [10] has as its target 6-phosphogluconate dehydrogenase, decarboxylating (Homo sapiens) (UniProt P52209). Description: inhibition of human phosphogluconate dehydrogenase – biochemical, recombinant enzyme, NADPH absorbance, primary screen (AID 1159550;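 active = at least 20% inhibition of 6-phosphogluconate dehydrogenase activity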). The conditions noted are these: recombinant 6PGD, NADPH absorbance 341 nm; at 10 µM; stronger effect = higher value.
Test [11] is described as follows: P. berghei load reduction in hepatocytes – cell-based, HepG2, luciferase luminescence, HepG2 viability, primary screen (AID 624349; in the data active = parasite load remaining mostly below about 12%, no sharp cut-off; inactive = mostly above about 10%;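 note: 100% = mean of DMSO negative control wells on the same plate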). The following applies: P. berghei liver stage in HepG2, luciferase luminescence, concentration not given here; parasite load remaining: stronger effect = lower value; viability: measured here: HepG2 viability without parasites.
Test [12] can be described thus: galactose survival enhancers in mitochondrial complex I cybrids – cell-based, galactose medium, ATP luminescence, primary screen (AID 1645843;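 active = z-score of at least 1.8 in each of two replicates, scored against plate mean and spread of sample wells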;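 note: positive z means more ATP and so rescue of galactose-driven cybrid death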). The following applies: complex I mutant cybrid cells, 72 h, stronger effect = higher value.
Test [13] is described as follows: compounds altering viability of human ES cells (AID 493140; call rule not given here;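 note: cells exposed to compounds for four days before counting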). The conditions noted are these: human embryonic stem cell survival screen; stronger effect = higher value.
Test [14] in a line: modulation of C. elegans fzo-1 (AID 1259413; call rule not given here;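 note: fzo-1 mutant C. elegans worms in liquid wells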). The following applies: C. elegans fzo-1 modulator screen, mean read-out; stronger effect = higher value.
Test [15] can be described thus: EMT-state selective cytotoxicity in co-culture – imaging, PC-3E GFP, TEM4-18 mCherry, primary screen (AID 1345086;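 active = compounds killing one labelled cell type while sparing the other, by normalised counts and ratio limits, not self-fluorescent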;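 for all read-outs here: cells exposed to compound for 72 h before imaging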;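 for red/green cell ratio (normalised): normalised mesenchymal count divided by normalised epithelial count so high means epithelial killing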). The conditions noted are these: PC-3E GFP / TEM4-18 mCherry co-culture, imaging cell counts, at 1 µM; for red/green cell ratio (normalised): actives lie on both sides, counts scaled to control wells, 1 = unselective.
The target of test [16] is NAD(+) hydrolase SARM1 (Homo sapiens) (UniProt Q6SZW1). Kind of test: blocking NAD cleavage by SARM1 SAM-TIR – cell lysate, NAD-Glo luminescence (AID 1508614;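 active = compound whose remaining NAD level is above about 45 nM, limit read from the data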;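 note: higher remaining NAD means stronger inhibition of SARM1 NADase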). The following applies: SAM-TIR HEK293T lysate NADase, at 1 µM, stronger effect = higher value.
Chain of NAD(+) hydrolase SARM1 (Homo sapiens) (Q6SZW1 whole entry, looked up): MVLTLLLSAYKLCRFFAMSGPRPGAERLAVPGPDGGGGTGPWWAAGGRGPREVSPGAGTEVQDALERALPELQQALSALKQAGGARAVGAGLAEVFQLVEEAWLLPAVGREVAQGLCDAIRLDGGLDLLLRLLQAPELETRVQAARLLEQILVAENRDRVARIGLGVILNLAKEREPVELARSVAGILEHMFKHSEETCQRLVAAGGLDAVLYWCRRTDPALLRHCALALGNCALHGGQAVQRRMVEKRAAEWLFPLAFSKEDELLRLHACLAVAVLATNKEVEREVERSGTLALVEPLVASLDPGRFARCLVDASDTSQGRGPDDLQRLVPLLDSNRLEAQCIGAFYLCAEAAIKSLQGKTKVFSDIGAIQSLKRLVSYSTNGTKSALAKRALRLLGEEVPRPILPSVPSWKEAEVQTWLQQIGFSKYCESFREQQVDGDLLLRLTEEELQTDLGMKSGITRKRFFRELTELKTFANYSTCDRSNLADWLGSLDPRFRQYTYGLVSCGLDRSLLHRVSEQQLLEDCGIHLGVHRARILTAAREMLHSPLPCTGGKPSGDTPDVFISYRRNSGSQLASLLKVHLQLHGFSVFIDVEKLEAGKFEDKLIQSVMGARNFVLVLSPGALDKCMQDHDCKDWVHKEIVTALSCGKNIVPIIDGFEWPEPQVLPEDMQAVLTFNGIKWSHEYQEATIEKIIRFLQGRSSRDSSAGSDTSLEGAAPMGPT
Where [17] appears, read: stronger effect = lower value, cell number ratio, induced over uninduced.
The mark [18] stands for this setting: measured here: relative caspase fold change +Dox/-Dox.
[19] abbreviates: measured here: total cells with miR-34 induction, stronger effect = lower value.
Where [20] appears, read: measured here: total cells without miR-34 induction.
Setting [21] is: MELAS cybrid survival, CellTiter-Glo 48 h, stronger effect = higher value.
[22] abbreviates: Rieske KO mouse fibroblast survival, CellTiter-Glo 72 h.
[23] abbreviates: measured here: epithelial PC-3E GFP cell survival.
The mark [24] stands for this setting: measured here: mesenchymal TEM4-18 mCherry cell survival.

Chain of 6-phosphogluconate dehydrogenase, decarboxylating (Homo sapiens) (P52209 whole entry, looked up): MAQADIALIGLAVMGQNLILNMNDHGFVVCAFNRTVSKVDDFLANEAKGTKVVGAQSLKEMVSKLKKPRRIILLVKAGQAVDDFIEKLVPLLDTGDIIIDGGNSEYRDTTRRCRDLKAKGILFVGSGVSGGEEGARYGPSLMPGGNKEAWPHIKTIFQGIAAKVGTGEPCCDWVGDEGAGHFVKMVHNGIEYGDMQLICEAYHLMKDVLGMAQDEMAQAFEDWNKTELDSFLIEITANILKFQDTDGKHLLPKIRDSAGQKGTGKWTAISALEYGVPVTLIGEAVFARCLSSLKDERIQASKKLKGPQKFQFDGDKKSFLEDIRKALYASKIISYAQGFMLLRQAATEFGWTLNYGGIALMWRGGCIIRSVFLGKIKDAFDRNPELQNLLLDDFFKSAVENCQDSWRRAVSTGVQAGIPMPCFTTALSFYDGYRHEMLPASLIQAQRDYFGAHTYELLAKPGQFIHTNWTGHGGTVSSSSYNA

Take `COc1ccc(-c2nc3ccc(C4=NNC(=O)CC4C)cc3[nH]2)cc1` (stereo not given): in test [1], the insulin secretion stimulation is 2.8% (inactive). Also, the viability decrease in test [2] was 18.3% (inactive). In test [3], the tube area decrease is 80.8% (active). Moreover, the GLP1 secretion stimulation in test [4] is 6.8% (inactive). Moreover, in test [5], the inhibition of viability was 61.7% (active). The viability decrease (inhibition) in test [6] was 43% (inactive); in test [7], 52.3% (active). For the same compound, the figures for the fold change in test [8] (setting [17]) and in test [8] (setting [18]) were 0.906 (inactive) and 1.1, respectively. Further, the cell count in [8] (setting [19]) came to 5650; in test [8] (setting [20]), 6230. The z-score in [9] (setting [21]) was 1.76 (inactive); in test [9] (setting [22]) it was 0.199.

Regarding `COc1ccc(-c2c(OC)c3c(OC)c4c(cc3oc2=O)OC(C)(C)C=C4)cc1`, in [10], the inhibition is 5.26% (inactive).

Consider `COc1c(Cl)ccc(Cl)c1C(=O)O`, for which the inhibition in [10] is 7.71% (inactive).

For the compound `C[C@@H](O[C@H]1OCCN(Cc2n[nH]c(=O)[nH]2)[C@H]1c1ccc(F)cc1)c1cc(C(F)(F)F)cc(C(F)(F)F)c1`, the parasite load remaining in test [11] is 26.3% (inactive). Also, in [11], the viability was found to be 67.5%. Besides, in [1], the insulin secretion stimulation was 1.6% (inactive). Moreover, in [2], the viability decrease was 99% (active). In addition, the tube area decrease in test [3] was 108% (active). Moreover, in test [4], the GLP1 secretion stimulation was -2.9% (inactive). In [5], the inhibition of viability was 97.5% (active). Besides, the results for the viability decrease (inhibition) in [6] and in test [7] were 102% (active) and 100% (active), respectively. Also, the fold change is 0.959 (inactive) in [8] (setting [17]) and 1.18 in test [8] (setting [18]). Moreover, the cell count in test [8] (setting [19]) was 9050; in test [8] (setting [20]), 9430. Also, the z-score in test [9] (setting [21]) was 0.822 and 0.307 (inactive); in [9] (setting [22]), 2.09 and 0.201; in test [12], -0.16 (inactive).

For `C[N+]1(C)CCC(OC(=O)C(O)(c2ccccc2)C2CCCC2)C1` (stereo not given), in [13], the survival was 3.83 (inactive). The insulin secretion stimulation in test [1] is 1.8% (inactive). Moreover, the viability decrease in [2] was -4% (inactive). For the same compound, in test [3], the tube area decrease is -0.8% (inactive). Further, the GLP1 secretion stimulation in test [4] was -0.5% (inactive). The inhibition of viability in [5] is 11.3% (inactive). In addition, the viability decrease (inhibition) in test [6] is -15.2% (inactive); in [7] it was 2% (inactive). The mean signal in [14] was 254 (inactive). The red/green cell ratio (normalised) in [15] was 0.8 (inactive). Moreover, the normalised cell number came to 1.28 in [15] (setting [23]) and 1.02 in test [15] (setting [24]). Further, in test [8] (setting [20]), the cell count is 11400 and 10400 and 13800. For the same compound, the z-score in [9] (setting [21]) is 0.599 (inactive); in [9] (setting [22]), 0.684; in [12], 0.385 (inactive) and 0.61 (inactive). Besides, the remaining NAD in [16] is 10 nM (inactive).

As to `O=S(=O)(c1cccc2cnccc12)N1CCCNCC1`, the survival in test [13] is 467 (active). In addition, in [11], the parasite load remaining was 62.2% (inactive) and 44.5% (inactive). In addition, in test [11], the viability is 103% and 67.7%. For the same compound, the insulin secretion stimulation in test [1] is 4.95% (inactive). Besides, in test [2], the viability decrease was 18.1% (inactive). The tube area decrease in [3] is -19.8% (inactive). Also, the GLP1 secretion stimulation in test [4] was -2.6% (inactive). In addition, the inhibition of viability in test [5] was 24.3% (inactive). Further, the viability decrease (inhibition) in test [6] is -4.3% (inactive); in [7] it was 15.4% (inactive). Besides, in [15], the red/green cell ratio (normalised) is 1.1 (inactive). The normalised cell number in [15] (setting [23]) was determined as 0.86; in [15] (setting [24]) it was 0.95. Moreover, the z-score in [9] (setting [21]) was -0.155 (inactive) and -0.944 (inactive); in [9] (setting [22]) it was -1.52 and 0.0333; in test [12] it was -0.745 (inactive) and -1.1 (inactive). Moreover, the remaining NAD in [16] is 10 nM (inactive).

Values taken from PubChem BioAssay.
